Compounds with a hit are over-represented: about 13% of the library has one in this group of screens.
LASV entry inh – qHTS for Inhibitors of binding or entry into cells for Lassa Virus; Lassa virus pseudotype entry inhibition, cell reporter; Potency, µM (series often up to 37.9 µM), hits mostly inhibitors; 1.2% of 300,000 active; AID 540256, 2011; calls by dose curve; tested in HEK293 cells; also: nearly all actives have a fitted effect of over 50% in size
CHX counter – Cycloheximide Counterscreen for Small Molecule Inhibitors of Shiga Toxin. cell reporter, cycloheximide protein synthesis inhibition counterscreen. max response, %. 12% of 300,000 active; in the data active = max response mostly above about 13%, no sharp cut-off; inactive = mostly below about 14%; also: read at 38.3 µM for the half of the compounds with a filed dose
HCV inhibitor – qHTS Assay for Inhibitors of Hepatitis C Virus (HCV) | Huh7.5.1 HCVcc-Cre infection, luciferase reporter, 44 h | AID 651820, 2012 | 3.4% of 340,000 active | Potency, µM (top dose mostly 41.8 µM), hits mostly inhibitors; active = well fitted inhibition curve with a large enough effect; inconclusive = small, poorly fitted or top-dose-only effect, or another doubt; inactive = no such curve, though single readings can be large or run the other way
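Whole-lifecycle infectious HCVcc-Cre system; cells 1,000/well, compound then virus (~0.5 moi) added 4 h after plating, 44 h culture. Luciferase read 15 sec following 15 min substrate incubation, room temp.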
Shiga toxin inh – A qHTS for Small Molecule Inhibitors of Shiga Toxin. Vero cells, Shiga toxin protein synthesis inhibition reporter. inhibition, % at 38.7 µM. 9.2% of 290,000 active; in the data active = inhibition mostly above about 28%, no sharp cut-off; inactive = mostly below about 43%
Marburg entry inh – qHTS for inhibitors of binding or entry into cells for Marburg Virus. AID 540276, 2011. Marburg virus pseudotyped entry inhibition, cell reporter. 1.8% of 300,000 active. Potency, µM (titrated, usually from 37.8 µM), usual class: inhibitors; calls by dose curve; tested in HEK293 cells
FMDV inh – High Throughput Screening for Foot and Mouth Disease Virus Antivirals. AID 1159524, 2015. FMDV antiviral cell-based qHTS. Potency, µM (titrated, usually from 57.9 µM), hits mostly inhibitors. 1.2% of 410,000 active; calls by dose curve; tested in HEK293T cells; also: read-out not given here; nearly all actives have a fitted effect of over 45% in size
Each line names hits and unclear results; the compound was inactive in the other large screens.

O=C(O)CCC(=O)Nc1ccc(-c2nnc(-c3ccco3)o2)cc1	none (no result: LASV entry inh, Marburg entry inh)
CC(C)(C)c1ccc(-c2nnc(N)s2)cc1	CHX counter 59, Shiga toxin inh 80 (no result: LASV entry inh, Marburg entry inh)
O=C(CSc1nnc(Nc2ccccc2F)s1)Nc1cccc(S(=O)(=O)N2CCCCC2)c1	LASV entry inh inconclusive, CHX counter 42, HCV inhibitor 13µM, Shiga toxin inh 75, Marburg entry inh inconclusive, FMDV inh inconclusive
CC(=O)c1ccc2c3c(cc(C)c2c1)CCCC3	HCV inhibitor 11µM (no result: CHX counter, Shiga toxin inh)
CN1CCN(c2ncnc3ccc(-c4ccc(C(=O)N(C)C)cc4)cc23)CC1	none (no result: LASV entry inh, CHX counter, HCV inhibitor, Shiga toxin inh, Marburg entry inh)
COc1cccc(CN2CC(C(=O)N3CCCCCCC3)CCC2=O)c1 (stereo not drawn)	none (no result: LASV entry inh, Marburg entry inh)
Cc1cc(=O)oc(C)c1C(=O)NCCN1CCOCC1	none
O=Cc1c[nH]c2ccc(C(=O)c3ccccc3)cc12	CHX counter 32, Marburg entry inh inconclusive (no result: Shiga toxin inh)
c1ccc2c(c1)CC/C2=N/Nc1nc2ccccc2[nH]1	LASV entry inh inconclusive, CHX counter 47, HCV inhibitor inconclusive, Shiga toxin inh 119, Marburg entry inh inconclusive
CCSc1nnc2ccc(-c3ccc(OC)c(OC)c3)nn12	CHX counter 25
Fc1ccc(-n2nnc(-c3nccs3)n2)cc1	CHX counter 38, Shiga toxin inh 54 (no result: LASV entry inh, Marburg entry inh)
COc1ccc(-c2nn(-c3ccccc3)cc2CNCc2cccnc2)c(F)c1	HCV inhibitor inconclusive
COc1cccc(CN(C)C(=O)CNC(=O)c2cccs2)c1OC	LASV entry inh inconclusive (no result: CHX counter, Shiga toxin inh)
O=C(CSc1cn(CC(=O)N2CCCCC2)c2ccccc12)NCc1ccccc1	none (no result: CHX counter, HCV inhibitor, Shiga toxin inh, Marburg entry inh)
O=C(NCCCN1CCOCC1)c1ccc2c(c1)N(Cc1ccc(Cl)cc1)C(=O)c1ccccc1S2=O (stereo not drawn)	none (no result: LASV entry inh, Marburg entry inh)
COc1ccc(CNC(=O)C(c2ccc(C)cc2)N(Cc2cccs2)C(=O)c2ccc3c(c2)OCCO3)cc1 (stereo not drawn)	LASV entry inh inconclusive, HCV inhibitor 11µM, Marburg entry inh 12µM, FMDV inh inconclusive
COc1cccc(NC(=O)Nc2cc(C)on2)c1	CHX counter 22.6 (no result: LASV entry inh, Shiga toxin inh, Marburg entry inh)
CC(C)(CN=C1NS(=O)(=O)c2ccccc21)CNC(=O)CN1C(=O)c2ccccc2C1=O	none
COc1cccc(-c2ccc(NC(=O)C3CCCN(Cc4cnc(N(C)C)s4)C3)cc2)c1 (stereo not drawn)	CHX counter 30.2, HCV inhibitor inconclusive, FMDV inh inconclusive (no result: LASV entry inh, Marburg entry inh)
Cc1ccccc1CNC(=O)C(=O)NCCC1CCCCN1S(=O)(=O)c1cccs1 (stereo not drawn)	LASV entry inh inconclusive, HCV inhibitor inconclusive, Marburg entry inh 10µM (no result: CHX counter, Shiga toxin inh)
Oc1ccc(N=Nc2nc(-c3ccccc3)c(-c3ccccc3)[nH]2)cc1	LASV entry inh inconclusive, HCV inhibitor inconclusive, Marburg entry inh inconclusive, FMDV inh inconclusive
COc1ccc2[nH]cc(CC(=O)O)c2c1	none
COc1ccc(-c2nc3c(c(=O)[nH]c(=O)n3Cc3ccccc3)n2CCO)cc1	LASV entry inh 2.2µM
COc1ccc(/C=C2\CCc3ccccc3C2=O)cc1CN1CCOCC1	LASV entry inh inconclusive, CHX counter 30.1, Shiga toxin inh 93.7, Marburg entry inh inconclusive
CC(C)C[C@H](NC(=O)c1nc[nH]c1C(=O)NCc1ccccc1)C(=O)OC(C)(C)C	none (no result: LASV entry inh, Marburg entry inh)
CC(C)(C)OC(=O)NCCC(=O)N/N=C/c1ccc2ncccc2c1	none
COc1ccc(NC(=O)CC2C(=O)N(c3ccccc3)C(=O)N2CCc2cccs2)cc1 (stereo not drawn)	LASV entry inh inconclusive
O=C(NC(=S)NC1CCCCC1)c1ccccc1	LASV entry inh inconclusive, CHX counter 48, Shiga toxin inh 99
COc1ccc(CN(C(=O)c2snc(C(N)=O)c2N)C(C(=O)NC2CCCC2)c2ccc(OC)cc2)cc1 (stereo not drawn)	LASV entry inh inconclusive, HCV inhibitor inconclusive
Cc1ccc(CCNC(=O)C2CCN(c3nnc(C)c4c(C)n(-c5ccccc5)nc34)CC2)cc1	none (no result: CHX counter, HCV inhibitor, Shiga toxin inh, Marburg entry inh)
O=C(COC(=O)c1ccc(S(=O)(=O)N2CCOCC2)cc1)Nc1nc(-c2ccccc2)cs1	none
CCOc1cc(/C=C/C(=O)NCCc2ccc(S(N)(=O)=O)cc2)ccc1OCC(C)C	HCV inhibitor inconclusive, FMDV inh inconclusive (no result: LASV entry inh, Marburg entry inh)
Clc1cccc(Cl)c1CON/C=N/c1ncnc2sccc12	LASV entry inh inconclusive, HCV inhibitor 11µM, Marburg entry inh inconclusive, FMDV inh inconclusive
COc1ccc(/C=N/Nc2nc(C)cc(-c3ccccc3)n2)c(OC)c1	HCV inhibitor inconclusive
CC(=O)Nc1ccc2nc(NC(=O)c3cccs3)sc2c1	LASV entry inh inconclusive, CHX counter 43, Shiga toxin inh 78, Marburg entry inh inconclusive
O=C(COC(=O)c1cccnc1Cl)NC1CCCCCC1	none (no result: CHX counter, Shiga toxin inh)
COc1ccccc1CNC(=O)Cn1cccc1C(=O)c1ccccc1	Shiga toxin inh 48 (no result: LASV entry inh, Marburg entry inh)
Cc1c(NC(=O)CSCc2c(F)cccc2Cl)c(=O)n(-c2ccccc2)n1C	none
O=S(=O)(c1ccccc1C(F)(F)F)N1CCC(n2cnc3ccccc32)CC1	FMDV inh inconclusive
O=C(COC(=O)CNC(=O)c1ccc([N+](=O)[O-])o1)Nc1ncc(Cl)cc1Cl	LASV entry inh inconclusive (no result: CHX counter, Shiga toxin inh)
CCCCN1/C(=C/c2ccc3ccccc3[n+]2CC)Sc2ccccc21	LASV entry inh 2.24µM, HCV inhibitor 8.91µM, Marburg entry inh 5.62µM, FMDV inh 20µM
COc1ccc(OC)c(C(=O)N(C)C2CCCN(Cc3ccccc3F)C2)c1 (stereo not drawn)	none (no result: LASV entry inh, Marburg entry inh)
Cc1ccc(C2=NNC(C(O)C(O)C(O)C(C)O)S2)cc1 (stereo not drawn)	CHX counter 32.0, Shiga toxin inh 106.9, Marburg entry inh inconclusive
COc1ccc2[nH]cc(/C=C/C(=O)c3ccccc3)c2c1	LASV entry inh inconclusive, CHX counter 105, HCV inhibitor 10µM, Shiga toxin inh 131, Marburg entry inh inconclusive
Cc1ccc(C)c(NC(=S)N(C2CCCCC2)C(C)c2cccnc2)c1 (stereo not drawn)	none
CCOC(=O)COc1ccccc1C1Nc2ccccc2C(=O)N1c1cccc(Cl)c1 (stereo not drawn)	LASV entry inh inconclusive, CHX counter 36, Shiga toxin inh 66 (no result: FMDV inh)
Cc1ccc(-n2cc(CNCCc3ncc(C)[nH]3)c(-c3ccc(F)cc3)n2)cc1	LASV entry inh inconclusive, CHX counter 14, HCV inhibitor inconclusive, Marburg entry inh inconclusive
CN(C)c1ccc(/C=N/O)cc1	none
N/C(=C\C(=O)c1cc(Cl)ccc1O)C(Cl)(Cl)Cl	CHX counter 13, HCV inhibitor inconclusive (no result: LASV entry inh, Marburg entry inh)
COc1ccc(NC(=O)c2c(C)oc3ccc(O)c(CN4CCCC4)c23)cc1Cl	LASV entry inh inconclusive, Marburg entry inh inconclusive (no result: CHX counter, HCV inhibitor, Shiga toxin inh)
CCCCOc1ccc(-c2ncc(N)cn2)cc1	CHX counter 53, HCV inhibitor inconclusive, Shiga toxin inh 114 (no result: LASV entry inh, Marburg entry inh)
Nc1ccc(N=Nc2ccc(N)cc2)cc1	CHX counter 33 (no result: LASV entry inh, Marburg entry inh)
COc1ccc(/C(C)=N/Nc2nc(C)cc(-c3ccccc3)n2)cc1	LASV entry inh inconclusive, HCV inhibitor 10µM, Marburg entry inh 2.5µM, FMDV inh inconclusive (no result: CHX counter, Shiga toxin inh)
O=C(Nc1ccc(F)cc1)/C(Cl)=C/c1ccccc1	CHX counter 40, Shiga toxin inh 62, Marburg entry inh inconclusive
COc1cc(OC)c(NC(=O)CCNS(=O)(=O)c2cc(Br)cnc2N)cc1Cl	HCV inhibitor inconclusive
C=C(C)Cn1c(-c2ccc(OC)cc2)nc2ccccc21	Marburg entry inh inconclusive

Source: PubChem BioAssay
